Assay results as given in PubChem BioAssay AID1347142 (National Center for Advancing Translational Sciences (NCATS), 2019).
Records with an inconclusive call do not appear. Unmarked numbers belong to inactive results. The source made the active and inactive calls. Calls come from the whole dose curve; as a rule, active = well fitted inhibition curve with a large enough effect; inconclusive = small, poorly fitted or top-dose-only effect; inactive = no such curve, though single readings can be large or run the other way.

Biological target: N-terminal Xaa-Pro-Lys N-methyltransferase 1 (Homo sapiens) (UniProt Q9BV86)
Sequence (Q9BV86 whole entry, looked up): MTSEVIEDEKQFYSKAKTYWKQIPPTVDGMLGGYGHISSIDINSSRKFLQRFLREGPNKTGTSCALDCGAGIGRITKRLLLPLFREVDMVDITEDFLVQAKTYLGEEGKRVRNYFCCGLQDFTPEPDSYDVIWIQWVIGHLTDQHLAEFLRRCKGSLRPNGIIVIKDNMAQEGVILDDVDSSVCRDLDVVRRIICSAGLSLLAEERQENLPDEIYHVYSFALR
Test: qHTS Assay for Inhibitors of N-terminal methyltransferase 1 (NTMT1): ThioGlo3 Assay Confirmatory Screen, Round 1.
Outline: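 Human NTMT1 at 125 nM was preincubated 1 min at room temperature with compounds at various concentrations or 1 uM RCC1-6 control. Substrate mix (100 uM SAM, 10 uM SAHH, 15 uM ThioGlo3) was added, and fluorescence (Ex 340/Em 450 nm) was read at start and after 30 min, normalized to background.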
Note: nearly all actives have a fitted effect of over 80% in size.
Potency is the fitted concentration of half-maximal effect.
Throughout, for activity change, negative = inhibition: 0% is about no effect.

How did the Potency turn out when `OC[C@H]1O[C@@H](n2cnc3c(NC4CCCC4)ncnc32)[C@H](O)C1O` (stereo partly specified) was run?
The Potency was “inactive”.

How did the Potency turn out when `COc1cc2c(NC3CCN(CC4CCCCC4)CC3)nc(N3CCCN(C(C)C)CC3)nc2cc1OCCCN1CCCCC1` was run?
The Potency was 24.1 µM (active).

For `COc1cc2c(NC3CCN(CC4CCCCC4)CC3)nc(N3CCCN(C)CC3)nc2cc1OCCOCCN(C)C`, which Potency is on record?
Its Potency is 24.1 µM (active).

How did the Potency turn out when `COc1cc2nc(N3CCN(C)CC3)nc(NC3CCN(C)CC3)c2cc1OC` was run?
Its Potency is 24.1 µM (active).

`COc1cc2nc(N3CC[C@H](N(C)C)C3)nc(NC3CC3)c2cc1OC` was tested. Which Potency did it give?
The Potency was “inactive”.

`COc1cc2nc(N3CCOCC3)nc(NC3CC3)c2cc1OC` was tested. Which Potency did it give?
Its Potency is 27.1 µM (active).

For `COc1cc2nc(N3CCCCC3)nc(NC3CCN(C)CC3)c2cc1OC`, which Potency is on record?
The Potency was 27.1 µM (active).

Which Potency does the source give for `COc1cc2c(NC3CCN(C(C)C)CC3)nc(N3CCCN(CC4CCCCC4)CC3)nc2cc1OCCCN1CCCC1` here?
The Potency was 24.1 µM (active).

Which Potency does the source give for `Nc1nc(Nc2ccccc2)nc2c1ncn2[C@@H]1O[C@H](CO)C(O)[C@H]1O` (stereo partly specified) here?
The Potency was 24.1 µM (active).

With `COc1cc2c(NC3CCN(C)CC3)nc(N3CCCN(C)CC3)nc2cc1O` as the compound, how does the Potency read?
Its Potency is 24.1 µM (active).

Which Potency does the source give for `Nc1ccnc2c1ncn2[C@@H]1O[C@H](CO)[C@@H](O)[C@H]1O` here?
Its Potency is 2.71 µM (active).

Which Potency does the source give for `CCCCC#Cc1nc(NC)c2ncn([C@@H]3O[C@@H](CO)[C@H](O)[C@H]3O)c2n1` here?
Its Potency is “inactive”.

With `Nc1nc2c([nH]c(=O)n2[C@@H]2O[C@H](CO)[C@@H](O)[C@H]2O)c(=O)[nH]1` as the compound, how does the activity change, negative = inhibition read?
Its activity change, negative = inhibition is 16.6% [at 6.3 µM].

How did the Potency turn out when `COc1cc2nc(NC3CCN(Cc4ccccc4)CC3)nc(N3CCCN(C)CC3)c2cc1OC` was run?
The Potency was 24.1 µM (active).

How did the Potency turn out when `COc1cc2c(NC3CCN(C(C)C)CC3)nc(N3CCC(F)(F)CC3)nc2cc1OCCCN1CCCCC1` was run?
Its Potency is 6.81 µM (active).

With `OC[C@H]1O[C@@H](n2cnc3c(NC4CCCCC4)ncnc32)[C@H](O)[C@@H]1O` as the compound, how does the Potency read?
The Potency was “inactive”.

For `COc1cc2nc(N(C)C)nc(NC3CCN(C)CC3)c2cc1OC`, which Potency is on record?
Its Potency is 24.1 µM (active).

For `Nc1ncnc2c1ncn2[C@@H]1O[C@@H](CO)[C@H](O)[C@H]1O`, which Potency is on record?
Its Potency is “inactive”.

For `CNC(=O)[C@H]1O[C@@H](n2cnc3c(NCc4ccc(N)cc4)ncnc32)[C@H](O)[C@@H]1O`, which Potency is on record?
The Potency was “inactive”.

For `CC[C@H](C)n1cc(C)c2c(C(=O)NCc3c(C)cc(C)[nH]c3=O)cc(-c3ccc(N4CCNCC4)nc3)cc21`, which Potency is on record?
Its Potency is 21.5 µM (active).

`OC[C@@H]1O[C@@H](n2cnc3c(NC4CCCC4)ncnc32)[C@H](O)[C@H]1O` was tested. Which Potency did it give?
Its Potency is “inactive”.
